# Test results taken from PubChem BioAssay.
# Activity calls are given as the source filed them.
# Tests used:
# [1] = system: Plasmodium falciparum Sir2 (PF13_0152, Sir2A); assay: pfSir2 binders on small-molecule microarrays, primary screen, biochemical, small-molecule microarray, 635 nm fluorescence (AID 1098); settings: small-molecule microarray binding, fluorescence 635 nm; higher = more signal;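 further: score merges spot fluorescence intensity with its signal-to-noise ratio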
# [2] = small-molecule microarray binders of probe aDKK1, primary screen, biochemical, biotinylated probe, 635/667 nm fluorescence (AID 1099); settings: higher = more signal;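 further: score merges 667nm spot fluorescence with signal to noise across triplicate slides; reference of the scale not given here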
# [3] = small-molecule microarray binders of probe aCHRDL2, primary screen, biochemical, biotinylated probe, 635/667 nm fluorescence (AID 1100); settings: higher = more signal
# [4] = splicing luciferase reporter signal modulators, primary screen, spliceosome inhibition project, cell-based, HEK293, splice +/- reporter (AID 1101); settings: luminescence, 24 h, higher = more signal, called active from +8 up or from −8 down;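 further: HEK293 cells carrying a splicing-competent luciferase reporter gene; test concentration not given here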
# [5] = target: Fibroblast growth factor 10 (Homo sapiens) (UniProt O15520); assay: FGF10 binders on small-molecule microarrays, primary screen, biochemical, small-molecule microarray, 635 nm fluorescence (AID 1102); settings: FGF10 binding, fluorescence 635 nm, higher = more signal
# [6] = system: glycogen synthase kinase-3 (GSK3A per assay name; protocol says GSK3B); assay: GSK3 binders on small-molecule microarrays, primary screen, biochemical, small-molecule microarray, 635 nm fluorescence, GSK3A (AID 1103); settings: small-molecule microarray binding, fluorescence 635 nm; higher = more signal; further: the record names both GSK3A and GSK3B
# [7] = target: Epidermal growth factor receptor (Homo sapiens) (UniProt P00533); assay: EGFR binders on small-molecule microarrays, primary screen, biochemical, small-molecule microarray, 635 nm fluorescence (AID 1104); settings: EGFR binding, higher = more signal;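 further: score merges 667 nm emission intensity with spot signal to noise over triplicate slides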
# [8] = target: Follistatin-related protein 3 (Homo sapiens) (UniProt O95633); assay: FSTL3 binders on small-molecule microarrays, primary screen, biochemical, small-molecule microarray, 635 nm fluorescence (AID 1105); settings: FSTL3 binding, higher = more signal;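 further: score merges emission near 667 nm and signal to noise per printed spot across three slides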
# [9] = target: Dickkopf-related protein 1 (Homo sapiens) (UniProt O94907); assay: DKK1 binders on small-molecule microarrays, primary screen, biochemical, small-molecule microarray, 635 nm fluorescence scan (AID 1106); settings: DKK1 binding, higher = more signal;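 further: score merges emission near 667 nm with signal to noise over three replicate slides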
# [10] = system: Inhibin beta A chain (activin A); assay: INHBA (activin A) binders on microarrays, primary screen, biochemical, small-molecule microarray, 635 nm fluorescence scan (AID 1107); settings: small-molecule microarray binding, higher = more signal;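 further: mouse activin A protein probed at 4.33 µg/mL on printed slides; score merges bound-protein fluorescence near 667 nm with spot signal-to-noise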
# Sequence of Fibroblast growth factor 10 (Homo sapiens) (O15520 whole entry, looked up): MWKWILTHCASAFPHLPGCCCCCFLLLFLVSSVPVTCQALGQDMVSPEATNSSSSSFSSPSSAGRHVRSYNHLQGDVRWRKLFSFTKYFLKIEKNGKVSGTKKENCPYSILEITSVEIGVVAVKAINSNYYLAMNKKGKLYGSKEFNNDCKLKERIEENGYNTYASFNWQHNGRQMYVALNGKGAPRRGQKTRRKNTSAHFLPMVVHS
# Sequence of Epidermal growth factor receptor (Homo sapiens) (P00533 whole entry, looked up): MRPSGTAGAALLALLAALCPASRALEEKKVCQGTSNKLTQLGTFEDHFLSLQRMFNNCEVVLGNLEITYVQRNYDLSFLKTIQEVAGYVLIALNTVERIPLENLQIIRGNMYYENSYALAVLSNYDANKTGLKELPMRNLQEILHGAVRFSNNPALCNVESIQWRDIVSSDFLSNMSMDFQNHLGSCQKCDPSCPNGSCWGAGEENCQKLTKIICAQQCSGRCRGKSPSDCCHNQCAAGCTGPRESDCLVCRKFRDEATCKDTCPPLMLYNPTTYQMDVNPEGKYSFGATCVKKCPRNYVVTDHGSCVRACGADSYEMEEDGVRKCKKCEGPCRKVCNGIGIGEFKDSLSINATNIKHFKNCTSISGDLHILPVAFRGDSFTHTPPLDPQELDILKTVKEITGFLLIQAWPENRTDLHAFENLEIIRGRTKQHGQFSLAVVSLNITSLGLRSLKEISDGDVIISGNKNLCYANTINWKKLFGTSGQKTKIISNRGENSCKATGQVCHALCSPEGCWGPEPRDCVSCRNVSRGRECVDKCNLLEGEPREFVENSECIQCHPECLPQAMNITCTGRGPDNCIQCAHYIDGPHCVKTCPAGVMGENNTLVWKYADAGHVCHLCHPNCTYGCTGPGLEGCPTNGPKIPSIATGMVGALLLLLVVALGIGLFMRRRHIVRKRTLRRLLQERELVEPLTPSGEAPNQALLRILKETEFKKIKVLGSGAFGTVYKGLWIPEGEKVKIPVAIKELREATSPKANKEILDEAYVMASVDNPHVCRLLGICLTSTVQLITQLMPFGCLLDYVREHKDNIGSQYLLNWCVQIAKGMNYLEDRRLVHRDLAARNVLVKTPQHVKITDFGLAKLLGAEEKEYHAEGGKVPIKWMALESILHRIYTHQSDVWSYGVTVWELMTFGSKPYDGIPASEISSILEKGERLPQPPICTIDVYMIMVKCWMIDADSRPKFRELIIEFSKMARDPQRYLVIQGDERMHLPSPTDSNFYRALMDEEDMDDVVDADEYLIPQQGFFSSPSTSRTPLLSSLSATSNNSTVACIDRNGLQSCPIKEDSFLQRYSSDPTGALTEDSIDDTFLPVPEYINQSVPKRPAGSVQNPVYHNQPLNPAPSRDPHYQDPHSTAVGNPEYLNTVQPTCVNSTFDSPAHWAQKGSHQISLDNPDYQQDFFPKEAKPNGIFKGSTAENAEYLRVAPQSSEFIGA
# Sequence of Follistatin-related protein 3 (Homo sapiens) (O95633 whole entry, looked up): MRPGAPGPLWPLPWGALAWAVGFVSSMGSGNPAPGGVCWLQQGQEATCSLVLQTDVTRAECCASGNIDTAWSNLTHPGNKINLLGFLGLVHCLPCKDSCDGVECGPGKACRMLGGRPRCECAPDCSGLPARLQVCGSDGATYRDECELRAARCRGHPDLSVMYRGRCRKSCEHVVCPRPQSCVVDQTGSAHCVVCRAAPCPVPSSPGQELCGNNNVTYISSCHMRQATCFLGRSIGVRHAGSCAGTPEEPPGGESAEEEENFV
# Sequence of Dickkopf-related protein 1 (Homo sapiens) (O94907 whole entry, looked up): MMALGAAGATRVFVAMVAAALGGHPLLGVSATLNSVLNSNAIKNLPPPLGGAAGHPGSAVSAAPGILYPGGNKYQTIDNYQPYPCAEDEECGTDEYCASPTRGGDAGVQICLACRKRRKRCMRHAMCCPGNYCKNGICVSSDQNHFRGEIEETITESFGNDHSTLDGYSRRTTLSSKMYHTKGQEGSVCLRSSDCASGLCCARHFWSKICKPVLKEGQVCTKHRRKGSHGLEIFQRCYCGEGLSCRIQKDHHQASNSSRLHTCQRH
Compound,composite z-score [1],composite z-score [2],composite z-score [3],z-score [4],composite z-score [5],composite z-score [6],composite z-score [7],composite z-score [8],composite z-score [9],composite z-score [10]
CC(C)CNC(=O)[C@@]1(C)c2ccccc2C(=O)N(Cc2cc(C(F)(F)F)cc(C(F)(F)F)c2)[C@H]1c1ccc(CO)cc1,0.386,-0.147,0.587,0.0167 (inactive),-0.631,-1.02,-0.647,-0.522,-0.6,0.32
C=C(C)C1CCC(C(O)C2C=CC3C(=O)N(C)C(=O)C3N2Nc2cc(OC)c(OC)c(OC)c2)CC1 (stereo not given),0.506,0.005,0.422,0.719 (inactive),0.755,1.17,0.885,1.15,0.519,1.11
NCCCCCNC(=O)[C@@H]1C[C@@H]2C(=O)N3CCC[C@H]3C(=O)N2[C@@H]1c1ccc(O)cc1,1.1,0.919,0.857,-0.274 (inactive),0.927,1.14,0.114,0.495,0.853,0.98
C=C(COC)/C(=C/C[C@@H](OC(C)=O)c1ccc(CO)o1)c1cc(C(=O)OC)ccc1OC,0.403,-0.138,-0.0929,0.36 (inactive),1.17,0.0212,-0.725,-0.185,-0.305,1.08
C=C(COC)/C(=C/C[C@H](OC(C)=O)c1cccc(OCCO)c1)c1cnc2ccccc2c1,1.38,-0.0559,0.0794,0.344 (inactive),1.51,0.965,0.771,1.58,0.83,1.75
COc1ccc(NC(=O)O[C@H]2[C@@H]3OC(=O)[C@H](Cc4cccc(Br)c4)C/C=C/C[C@@H](Cc4cccc(Br)c4)C(=O)O[C@H]3[C@@H](OC)O[C@@H]2CO)cc1,1.31,0.13,0.387,0.044 (inactive),0.638,0.475,0.4,0.324,0.142,0.735
COCCCNC(=O)[C@@]1(c2ccc([N+](=O)[O-])cc2)CC(=O)N(C(C)C)[C@@H]1c1ccc(CO)cc1,0.0788,0.46,0.8,0.0532 (inactive),-0.512,-0.63,0.608,0.373,0.289,1.07
COC(=O)[C@@]1(Cc2ccc(F)cc2)[C@H]2c3cc(C(=O)N4CCCC4)n(CC4CC4)c3C[C@H]2CN1C(=O)c1ccccc1,1.4,1.15,1.3,-0.761 (inactive),0.692,0.621,0.915,0.466,0.0587,0.789
COc1ccc([Si](C)(C)[C@H]2[C@H](CCO)O[C@@]3(C(=O)N(Cc4ccccc4)c4ccc(N5C(=O)c6ccccc6Oc6ccccc65)cc43)[C@@H]2C)cc1,0.365,-0.167,-0.123,-0.916 (inactive),0.0351,-0.512,-0.124,-0.734,0.0449,0.201
COCCCNC(=O)[C@@]1(Sc2ccc(C)cc2)CC(=O)N(C(C)C)[C@@H]1c1ccc(CO)cc1I,1.03,-0.0358,0.836,-2.25 (inactive),-0.0668,-0.0859,-0.839,-0.665,-1.12,0.978
COC(=O)C(CC#Cc1ccc2c(c1)[C@]1(C(=O)N2)[C@H](c2ccc(OCCO)cc2)N2[C@H](c3ccccc3)[C@H](c3ccccc3)OC(=O)[C@H]2[C@@H]1C(=O)N1CCN(c2ncccn2)CC1)C(=O)OC,1.35,0.841,0.782,0.0768 (inactive),1.14,1.32,0.331,1.37,0.982,0.53
O=C1C2C=CC(C(O)c3cccc(O)c3)N(Nc3ccccc3)C2C(=O)N1c1ccccc1 (stereo not given),-0.131,0.305,0.272,-0.664 (inactive),0.134,-0.194,0.112,-0.0752,-0.347,0.959
COCCOC(=O)N1C(=O)[C@@]2(c3cc(C#CCCO)ccc31)[C@H](C(N)=O)[C@H]1C(=O)O[C@H](c3ccccc3)[C@H](c3ccccc3)N1[C@@H]2c1ccc(OCCO)cc1,1.44,0.209,0.415,0.475 (inactive),1.25,1.23,0.808,1.14,0.616,0.914
COCC(=C=CC[C@@H](O)c1ccc(OCCO)cc1)CCO,1.67,-0.0695,-0.113,1.12 (inactive),1.27,-0.155,-0.265,0.409,0.299,0.892
CCN(CC)c1ccc(N2CC=CC34O[C@@H]5/C=C\CCC(C)OC(=O)C5[C@H]3C(=O)N(C(C)CO)[C@@H]4C2=O)cc1 (stereo not given in full),-0.516,-0.47,-0.514,0.0828 (inactive),-0.408,-0.189,-0.455,-0.159,0.492,1.5
CCOC(=O)C[C@H]1[C@H](OC(=O)c2ccccc2-c2ccccc2)[C@@H](NC(=O)c2ccc3ccccc3n2)c2cc(OCCCO)ccc2N1C(=O)c1ccccc1,0.459,-0.269,-0.46,-0.407 (inactive),0.526,0.45,0.575,0.581,0.499,0.0428

Compound,composite z-score [1],composite z-score [2],composite z-score [3],z-score [4],composite z-score [5],composite z-score [6],composite z-score [7],composite z-score [8],composite z-score [9],composite z-score [10]
CCCCC(=O)N(CCN1CCOCC1)[C@@H]1CC(C(=O)NCCO)=C[C@H](Oc2c(I)cc(CO)cc2OC)[C@H]1O,0.787,-0.309,-0.764,0.751 (inactive),0.318,0.725,0.349,0.412,0.817,0.0845
C[C@@H]1ON(c2ccc(I)cc2)[C@H](c2ccc(OC(=O)OC(C)(C)C)cc2)[C@H]1C(=O)N1C(=O)OC[C@H]1Cc1ccccc1,0.718,-0.14,-0.345,-1.78 (inactive),0.367,1.07,0.458,0.872,0.567,0.0676
C=C(CCCC)C(=O)CC[C@@H](OC(=O)c1cccnc1)c1ccc(OCCO)cc1,1.25,-0.191,-0.266,2.51 (inactive),1.67,0.704,0.298,1.39,0.714,0.982
CC(=O)n1cc(C(O)C2C=CC3C(=O)N(c4ccccc4)C(=O)C3N2Nc2ccc(C(C)C)cc2)c2ccccc21 (stereo not given),1.17,0.389,0.883,0.811 (inactive),0.881,1.1,0.281,0.766,0.076,1.02
COCCOC(=O)N1C(=O)[C@@]2(c3cc(C#CCC(C(=O)OC)C(=O)OC)ccc31)[C@H](C(=O)NC[C@H](O)c1ccccc1)[C@H]1C(=O)O[C@H](c3ccccc3)[C@H](c3ccccc3)N1[C@@H]2c1ccc(OCCO)cc1,1.18,-0.0002,-0.132,0.28 (inactive),1.04,1.35,0.97,1.09,0.909,0.534
COCCOC(=O)N1C(=O)[C@@]2(c3ccccc31)[C@H](c1ccccc1OCCO)N1[C@H](c3ccccc3)[C@H](c3ccccc3)OC(=O)[C@H]1[C@@H]2C(N)=O,1.28,0.701,0.74,-2.08 (inactive),1.2,1.25,0.888,1.43,1.16,0.186
CCCCCCCCCCC(O)C1C=CC2C(=O)N(c3ccccc3)C(=O)C2N1Nc1ccccc1F (stereo not given),0.565,0.0158,0.973,1.25 (inactive),-0.387,-0.676,-0.571,-0.292,-0.867,1.21
C=C(COC)C(=O)CC[C@@H](OC(=O)c1cccnc1)c1ccccc1OCCO,1.4,0.403,0.647,0.591 (inactive),0.694,-0.0625,-0.333,0.529,0.18,1.51
COC(=O)[C@@]1(Cc2ccccc2CN=[N+]=[N-])N=C(c2ccc(OCCCO)cc2)O[C@H]1c1ccccc1,1.13,0.789,0.966,0.31 (inactive),-0.438,-0.0487,-0.0819,-0.153,-0.459,1.13
COc1ccc(C(=O)Nc2cccc(CN3C(=O)[C@@]4(O[C@@H](CC(=O)N(CCO)Cc5ccccc5)[C@H]([Si](C)(C)c5ccc(OC)cc5)[C@H]4C)c4ccccc43)c2)cc1,1.4,-0.566,-0.0709,-2.23 (inactive),-0.0511,0.196,0.0627,0.823,0.26,0.636
CCCCC=C[C@@H](NC(=O)c1ccccc1)c1ccccc1,0.322,0.357,0.732,-0.696 (inactive),0.659,1.22,-0.056,0.79,0.0017,1.01
COCCOC(=O)N1C(=O)[C@@]2(c3cc(C#Cc4ccc(OC)cc4)ccc31)[C@H](c1ccc(OCCO)cc1)N1[C@H](c3ccccc3)[C@H](c3ccccc3)OC(=O)[C@H]1[C@@H]2C(=O)Nc1nc2ccccc2s1,0.181,0.636,0.533,-0.697 (inactive),1.06,0.506,0.397,0.805,0.154,0.598
CN1C(=O)[C@@H]2[C@@H](CC(COc3ccccc3)=C([C@H](O)CCc3ccccc3)[C@@H]2CO)C1=O,-0.194,-0.0537,-0.317,-0.165 (inactive),-0.0903,-0.621,0.218,-0.0809,0.298,0.484
NCCCCCNC(=O)[C@H]1C[C@H]2C(=O)N[C@@H](Cc3ccccc3)C(=O)N2[C@H]1c1ccc(O)cc1,1.16,1.42,0.937,0.195 (inactive),-0.0576,0.431,-0.381,0.275,0.224,1.39
CN1C(=O)C2C=CC(C(O)c3ccc(I)cc3)N(Nc3ccccc3)C2C1=O (stereo not given),1.23,0.158,0.926,0.623 (inactive),1.16,0.995,0.271,1.31,-0.158,0.966
